Screens as filed in PubChem.
HTT ATP protect: cytoprotection in Huntington HTT-Q103 PC12 cell model; PC12 HTT-Q103 induced, cytoprotection, ATP luminescence, 40 h; Potency, µM (highest dose often 56.4 µM), hits mostly activators; actives 0.14% (n = 230,000); AID 1471; note: nearly all actives have a fitted effect of over 45% in size
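Stable PC12 Q103-GFP cells in serum-supplemented, phenol red-free DMEM; induction by tebufenozide at 100 nM final; compound dose series; cell viability quantified luminescently from ATP.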
HTT aggregate: mutant huntingtin aggregation inhibition; actives 1.1% (n = 220,000); Potency, µM (highest dose often 46.1 µM), most hits filed as inhibitors; PC12 HttQ103-GFP aggregates, Acumen cytometry, 40 h; note: nearly all actives have a fitted effect of over 60% in size
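Aggregates are detected as GFP objects 1–25 µm with signal 6 STDEV over background in lysates of induced PC12 cells. These carry Huntingtin exon 1 with 103 glutamines fused to GFP under an ecdysone promoter; compounds titrated.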
PI4K2A block: inhibitors of human PI4K2A; Q9BTU6; purified PI4K2A, ADP-Glo luminescence, 1 h; stronger effect = lower value; activity change, negative = inhibition, % at 76.9 µM; actives 0.13% (n = 420,000); in the data active = activity change below about -50%; inconclusive = mostly about -30% to -49%
Target sequence (Q9BTU6 whole entry, looked up): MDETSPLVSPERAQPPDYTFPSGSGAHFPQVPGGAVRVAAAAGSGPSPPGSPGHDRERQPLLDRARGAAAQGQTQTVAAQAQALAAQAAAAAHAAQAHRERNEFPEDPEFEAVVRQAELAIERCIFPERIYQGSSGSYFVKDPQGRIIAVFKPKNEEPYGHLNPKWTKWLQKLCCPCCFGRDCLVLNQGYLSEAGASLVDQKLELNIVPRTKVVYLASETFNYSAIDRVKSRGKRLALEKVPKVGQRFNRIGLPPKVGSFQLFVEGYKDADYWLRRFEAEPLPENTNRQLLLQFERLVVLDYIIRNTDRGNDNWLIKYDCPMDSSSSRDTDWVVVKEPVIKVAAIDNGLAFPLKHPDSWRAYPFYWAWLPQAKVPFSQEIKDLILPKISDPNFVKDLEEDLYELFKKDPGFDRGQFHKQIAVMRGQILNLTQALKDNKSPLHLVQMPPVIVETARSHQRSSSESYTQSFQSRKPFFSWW
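In this quantitative HTS, ADP production by PI4K2A was quantified luminescently after 1 h at ambient temperature; 100 microM adenosine served as plate-quality control.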
GALK inhibitor: inhibitors of human galactokinase; P51570; Purified GALK, Kinase-Glo residual ATP luminescence; Potency, µM (doses to about 57.5 µM), hits mostly inhibitors; actives 0.007% (n = 270,000)
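ATP-depletion format; final 35 uM ATP, 100 uM D-galactose, 5 nM enzyme; pH 8.0 HEPES/Mg2+ buffer; 60 min RT; luminescence read 10 min after detection reagent.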
Large screens that a line does not name were inactive. Only a selection was taken, and hits are over-represented in it overall. Unless noted, calls come from the whole dose curve; as a rule, active = well fitted curve in the direction sought with a large enough effect; inconclusive = small, poorly fitted or top-dose-only effect, or another doubt; inactive = no such curve, though single readings can be large; an effect the other way counts as inactive or inconclusive.

COc1ccc(NC(=O)c2ccco2)cc1NC(=O)c1cccnc1	HTT aggregate 3.2µM
CCOc1ccc(CCNC(=O)c2cc3sccc3n2CC)cc1OC	none (no result: HTT ATP protect, HTT aggregate, GALK inhibitor)
Cc1ccccc1NC(=O)c1cc(C(=O)c2cc(Cl)ccc2O)cn(-c2ccccc2C)c1=O	HTT aggregate 16µM
CN(C)c1cc[n+](CC(=O)c2ccc(-c3ccccc3)cc2)cc1	HTT aggregate 16µM
O=[N+]([O-])c1ccc(O)c(/C=N\N=C2c3ccccc3-c3ccccc32)c1	HTT aggregate 11.2µM
COc1ccccc1CNc1ncnc2ccc(-c3cccc(NS(C)(=O)=O)c3)cc12	none (no result: HTT aggregate, PI4K2A block, GALK inhibitor)
CC1(C)C2CC[C@]1(C)[C@@H](O)C2	none (no result: PI4K2A block, GALK inhibitor)
O=c1ccc(N=Nc2ccccc2)ccc1O	PI4K2A block -60
CCn1c(C)nc2cc(S(=O)(=O)C(F)(F)C(F)C(F)(F)F)ccc21 (stereo unspecified)	HTT aggregate 7.1µM
CCOC(=O)[C@@](C)(N)Cc1ccc(O)c(O)c1	none (no result: HTT ATP protect, HTT aggregate, GALK inhibitor)
C=CCN(CC#Cc1ccc(OC)cc1)CC=C	none (no result: HTT ATP protect, HTT aggregate, GALK inhibitor)
COc1cccc(/C=N/n2c(C)nc3ccccc32)c1OC	HTT aggregate 12.6µM
CC1(C)C(/C=C/C=C/C=C/C=C2\N(CCCCS(=O)(=O)O)c3ccc4ccccc4c3C2(C)C)=[N+](CCCCS(=O)(=O)[O-])c2ccc3ccccc3c21	PI4K2A block -65 (no result: GALK inhibitor)
COc1cc(C(=O)Oc2ccccc2/C=N/NC(=O)c2ccc(Cl)cc2)cc(OC)c1OC	HTT aggregate 2.82µM
C/C(=N/NC(=O)c1ccoc1C)c1cccs1	none (no result: HTT ATP protect, HTT aggregate, GALK inhibitor)
Cc1ccc(S(=O)(=O)/N=C2/C=C(Sc3ncn[nH]3)C(=O)c3ccccc32)cc1	HTT aggregate 3.16µM, PI4K2A block -69.9
CC1=CC(=O)OC1Cc1ccc2ccccc2n1 (stereo unspecified)	none (no result: HTT aggregate, PI4K2A block, GALK inhibitor)
CCOC(=O)N1CCN(C(=O)c2ccc(CS(=O)(=O)c3c(Cl)cccc3Cl)o2)CC1	HTT aggregate 0.0009µM (no result: HTT ATP protect)
CCNC(=O)/C=C1\NC(C)(C)Cc2c1ccc1ccccc21	none
Cc1sc(NC(=O)c2ccco2)c(C(c2cccnc2)N2CCN(CCO)CC2)c1C (stereo unspecified)	none
Nc1ccc(N2CCCCC2)cc1N1CCCCC1	HTT aggregate inconclusive
CCN1C(=O)[C@@H]2[C@H]3C(=CC[C@@H]2C1=O)C1(OCCCO1)[C@H]1O[C@@H]1[C@H]3O	none (no result: HTT aggregate, PI4K2A block, GALK inhibitor)
O=C(N/N=C/c1cc([N+](=O)[O-])ccc1O)C1C2CCCCC21 (stereo unspecified)	none (no result: PI4K2A block)
CCCN(CCC)S(=O)(=O)c1ccc(C(=O)Nc2nnc(-c3cccc(OC)c3)o2)cc1	HTT aggregate 10µM (no result: HTT ATP protect, GALK inhibitor)
Cc1cccc(C)c1Nc1ncnc(N)c1[N+](=O)[O-]	none
COc1cccc(C2CC(C(F)(F)F)n3ncc(C(=O)NC(C)(C)C)c3N2)c1 (stereo unspecified)	none
COc1ccc2cc3c(N)nn(C(=O)Cc4ccccc4OC)c3nc2c1	HTT aggregate 4.5µM
C=CCn1c(=O)n(C2OC(CO)C(O)C2O)c2nc(N)[nH]c(=O)c21 (stereo unspecified)	none (no result: PI4K2A block, GALK inhibitor)
O=C1S/C(=C\c2ccc(N3CCOCC3)o2)C(=O)N1c1ccccc1	HTT aggregate 16µM
O=C(NNc1nc2ccc(F)cc2s1)c1cccc(F)c1	HTT aggregate 13µM (no result: HTT ATP protect)
Cc1[nH][nH]c(=O)c1C(c1ccc(-c2ccc(C(=O)O)cc2)o1)c1c(C)[nH][nH]c1=O	PI4K2A block -55
CCCCNc1cc(C)nc(NCc2ccccc2)n1	HTT aggregate 10µM
CC(C)C[C@H]1COc2cc(Br)ccc2S(=O)(=O)N1Cc1cn(Cc2ccco2)nn1	none (no result: HTT ATP protect, HTT aggregate, GALK inhibitor)
Cc1nc(SCc2ccc(F)cc2)n[nH]1	none (no result: HTT ATP protect, HTT aggregate)
c1cn(-c2ncnc3sc4c(c23)CCCC4)cn1	HTT aggregate 11µM
COC(=O)c1sccc1NC(=O)Nc1ccc(OC)cc1	PI4K2A block -57 (no result: HTT ATP protect, HTT aggregate)
Cn1cc([N+](=O)[O-])c(C(=O)N(Cc2ccccc2)Cc2ccccc2)n1	HTT ATP protect 2.5µM
CCOc1ccccc1CNS(=O)(=O)c1ccc2c(c1)oc(=O)n2C	none
C[C@H](O)[C@H](O)[C@@H](O)c1cnc2nc(N)[nH]c(=O)c2n1	none (no result: HTT aggregate, PI4K2A block, GALK inhibitor)
CC(C)CN1C(=O)[C@]2(CC(=O)N(C)C2c2ccccc2)c2cc(-n3cc(-c4ccccc4)nn3)ccc21 (stereo partly specified)	none (no result: HTT ATP protect, HTT aggregate, GALK inhibitor)
O=C(N/N=C/c1ccccc1OC(=O)c1ccc2c(c1)OCO2)c1cccc(F)c1	HTT aggregate 2.51µM
O=C(Nc1ccc(Oc2ccccc2)cc1)C1CCN(c2c3c(nc4ncnn24)CCC3)CC1	HTT aggregate 8.9µM
COc1ccc([C@@H]2C[C@H]3CN(c4ccccc4)C(=O)[C@]34CCCN24)c(OC)c1OC	none
Clc1ccccc1-c1nnc2sc(CCc3ccccc3)nn12	none
CC1(C)Cc2c(ccc3ccccc23)C(=O)N1	HTT aggregate 11µM
CN(CC(=O)NCc1ccccc1)S(=O)(=O)c1cnc[nH]1	HTT aggregate 0.631µM (no result: HTT ATP protect)
CN1Cc2cc(C(=O)N3CCC(C4CCNCC4)CC3)ccc2N[C@@H](CC(=O)O)C1=O	none (no result: HTT ATP protect, HTT aggregate, GALK inhibitor)
O=C(O)C[C@@H]1C(=O)O[C@@H]2C(COC(=O)c3cc(O)c(O)c(O)c3)O[C@@H](OC(=O)c3cc(O)c(O)c(O)c3)[C@@H](OC(=O)c3cc(O)c(O)c4c3[C@H]1[C@H](O)C(=O)O4)[C@H]2OC(=O)c1cc(O)c(O)c(O)c1 (stereo partly specified)	GALK inhibitor 14.1µM (no result: PI4K2A block)
N[C@@H](C(=O)O)[C@@H]1C[C@H]1C(=O)O	none (no result: HTT aggregate, PI4K2A block, GALK inhibitor)
Cc1c(C(=O)Nc2ccncc2)sc2nc(-c3ccccc3)cn12	HTT aggregate inconclusive
O=[N+]([O-])c1ccc(/C=N/n2c(CO)nc3ccccc32)s1	none
Cc1ccc(C(=O)c2cncc(Br)c2)cc1	HTT aggregate 14µM
CCOc1ccc(Nc2nc(Cc3nnc(SCC(=O)c4ccc(C)c(C)c4)o3)cs2)cc1	HTT aggregate 10µM
CCCCC(=O)O[C@]1(C(=O)CO)[C@@H](C)C[C@H]2[C@@H]3CCC4=CC(=O)C=C[C@]4(C)[C@@]3(F)[C@@H](O)C[C@@]21C	none (no result: HTT ATP protect, HTT aggregate, GALK inhibitor)
COc1ccccc1N1C[C@@H]2C[C@@H](c3ccco3)N3CCC[C@@]23C1=O	HTT aggregate 7.1µM
